Screens: PubChem BioAssay, National Center for Advancing Translational Sciences (NCATS)
Shown are actives, neighbours in structure and some others; about 0.32% of the full set was active somewhere.
GPT2 inh – GPT2 alanine aminotransferase inhibition | Potency, µM (doses to about 57.7 µM), without a hit: at the highest dose activity change, negative = inhibition, actives largely listed as inhibitors | 0.25% of 100,000 active | Q8TD30 | Recombinant GPT2, coupled pyruvate oxidase/HRP Amplex Red fluorescence; note: nearly all actives have a fitted effect of over 60% in size
Target sequence (Q8TD30 whole entry, looked up): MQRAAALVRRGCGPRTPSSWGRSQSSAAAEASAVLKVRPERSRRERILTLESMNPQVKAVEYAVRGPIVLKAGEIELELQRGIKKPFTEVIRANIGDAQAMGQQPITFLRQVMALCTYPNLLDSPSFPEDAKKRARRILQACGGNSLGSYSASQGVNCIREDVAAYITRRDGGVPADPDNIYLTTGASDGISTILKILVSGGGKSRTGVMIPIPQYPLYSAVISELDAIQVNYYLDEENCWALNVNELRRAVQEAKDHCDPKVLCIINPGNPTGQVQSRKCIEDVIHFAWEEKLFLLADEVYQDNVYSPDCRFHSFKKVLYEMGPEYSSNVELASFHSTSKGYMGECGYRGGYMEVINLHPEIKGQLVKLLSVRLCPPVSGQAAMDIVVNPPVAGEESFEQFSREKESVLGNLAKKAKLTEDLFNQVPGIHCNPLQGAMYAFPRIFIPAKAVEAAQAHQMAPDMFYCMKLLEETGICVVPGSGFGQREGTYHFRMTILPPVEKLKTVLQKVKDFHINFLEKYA
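Fluorescence of coupled pyruvate oxidase/HRP/Amplex Red system (50uM Amplex, 30 min, dark) reports pyruvate formed by GPT2. Enzyme reaction: 10ng/uL GPT2, 2mM L-alanine, 250uM a-KG, 30 min room temperature, pH 7.5; 50uM AOA control.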
HEK293 viab – counter-screen for SNCA expression inhibitors: cell viability; AID 1671193; 0.12% of 150,000 active; Potency, µM (doses to about 57.1 µM), for the others: at the highest dose activity change, negative = cytotoxicity, actives largely listed as cytotoxic; HEK-293-SNCA-luc viability, GF-AFC fluorescence, 24 h;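 note: 0% = DMSO-treated cells and -100% = medium-only wells without cells; nearly all actives have a fitted effect of over 30% in size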
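Cytotoxicity counterscreen: after 24 h compound treatment of genome-edited SNCA-luciferase HEK-293 cells, live-cell protease substrate GF-AFC read by fluorescence after 30 min; activity scaled between DMSO (0%) and medium-only (-100%), curves Hill-fitted.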
SNCA expr inh – inhibitors of alpha-synuclein (SNCA) gene expression. AID 1671194. 0.17% of 140,000 active. HEK-293 SNCA-luciferase knock-in, luminescence, 24 h. Potency, µM (titrated, usually from 57.2 µM), without a hit: top-dose activity change, negative = inhibition, actives largely listed as inhibitors;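 note: plate controls were DMSO cells for no effect and cell-free wells for full effect; nearly all actives have a fitted effect of over 45% in size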
* marks the source's active call; other numbers are inactive results; i = inactive; ? = inconclusive; . = not tested or not shown; ! = a repeat was not active; [ ] = another dose, or the depositor's remark. Calls come from the whole dose curve; as a rule, active = well fitted curve in the direction sought with a large enough effect; inconclusive = small, poorly fitted or top-dose-only effect, or another doubt; inactive = no such curve, though single readings can be large; an effect the other way counts as inactive or inconclusive. Unless noted, % is set by controls: 0 for no effect and ±100 for the full control effect; potency is the fitted concentration of half-maximal effect.

SMILES	GPT2 inh	HEK293 viab	SNCA expr inh
COc1ccccc1CN1CCCn2nc(C)c(-c3ccccc3C(N)=O)c21	-13%[88.5 µM]	?	3.5µM*
CC(C)Sc1ncc(Cl)c(C(=O)Nc2ccc(S(=O)(=O)N(C)c3ccccc3)cc2)n1	.	0%	-9%
COc1cc([C@H]2Oc3cc([C@H]4Oc5cc(O)cc(O)c5C(=O)[C@@H]4O)ccc3O[C@@H]2CO)ccc1O	i	-27%[23.9 µM]	21%[25.6 µM]
Cc1nn2c(c1-c1ccccc1-c1ccccc1)N(Cc1ccc(O)cc1)CCC2	-7%[88.5 µM]	?	?
CC(Oc1ccccc1Cl)C(=O)N1CCN(CCc2ccccn2)CC1 (stereo unspecified)	.	6%	12%
O=C(NCc1ccc(Cl)cc1)c1ccc2nnc(C3CCCC3)n2c1	-40%	7%	-8%
CC1CCC(=O)CC(O)C(O)CC(=O)O1 (stereo unspecified)	i	-3%	.
CNC(=O)CCn1ncc2cc(OCc3ccccc3-c3ccccc3OC)ccc21	-28%[88.5 µM]	-28%[87.6 µM]	?
COc1ccc(C2Cn3nnc(C(=O)N4CCN(C(=O)c5cc(F)ccc5Cl)CC4)c3CO2)cc1 (stereo unspecified)	i	-15%	-23%
CCS(=O)(=O)c1ncc(N(Cc2ccccc2)Cc2ccco2)c(C(=O)Nc2cccc(Cl)c2C)n1	.	3%	-11%
CCOc1ccc(Cc2nc(-c3c(C)nc4ccccn34)cs2)cc1	-12%	12µM*	.
COc1ccccc1OC(C)C(=O)N1CCN(CCc2ccccn2)CC1 (stereo unspecified)	.	-3%	20µM*
CCC(c1cccs1)N1C(=O)[C@H]2CN(CCC(C)C)C[C@H]2C1=O (stereo partly specified)	i	?	3.5µM*
O=[S+]1([O-])c2cnccc2OC(COc2ccccc2)CN1C1Cc2ccccc2C1 (stereo unspecified)	i	-3%[23.9 µM]	-9%[25.6 µM]
C=C1C(=O)O[C@@H]2[C@H]1CC(=O)[C@H](C)[C@@](O)(C(=O)/C=C/C)[C@H]2OC(=O)C(C)CC (stereo partly specified)	4%[27.3 µM]	9.3µM*	.
COCCCn1c(=O)c(C(=O)NCc2ccc(C(F)(F)F)cc2)nc2cccnc21	i	-11%	12%
CC(C)(C)Cn1c(N)nc2ccc(-c3[nH]c(C(C)(C)C)nc3-c3ccc(F)cc3)nc21	4%	?	27µM*
COc1cc(=O)n2c(c1C(=O)Nc1ccc(N(C)C)cc1)CCCC2	-5%	-1%	93%
COc1cc2nc(N3CCN(C)CC3)nc(NC3CCN(Cc4ccccc4)CC3)c2cc1OC	-26%	?	.
COc1ccc(C(=O)N2CCC(N3C(=O)[C@H]4CN(Cc5ccccc5)C[C@H]4C3=O)CC2)cc1	0%	7%	8%
COCCN1CCNc2cc(Nc3cccc(OC)c3)ncc2C1	4%[88.5 µM]	-18%[87.6 µM]	79%[87.6 µM]
CCOc1ccccc1CN1CCC([C@@H]2CNC[C@H]2CO)CC1	i	8%[12.5 µM]	25µM*
Oc1cc(O)cc(/C=C/c2ccc(O)c(O)c2)c1	6.3µM*	-14%	?
COc1ccc(C(=O)N2CCC3(CC2)CC(=O)c2ccc(Cl)cc2O3)cc1	?	-19%	-4%
CC(=O)Oc1c(-c2ccc(NC(=O)C3CC3)cc2)c(-c2ccc3c(c2)OCO3)nn1-c1cccc(C)c1	14µM*	-2%	10%
SMILES	GPT2 inh	HEK293 viab	SNCA expr inh
COc1cc([C@H]2Oc3cc([C@H]4Oc5cc(O)cc(O)c5C(=O)[C@H]4O)ccc3O[C@H]2CO)ccc1O	12µM*	15%	?
COc1ccccc1-c1cc(C(F)(F)F)nc(S(=O)(=O)CCCC(=O)Nc2ccccc2F)n1	.	-2%	40%
COc1ccc(Cl)cc1NC(=O)CCS(=O)(=O)c1nc(-c2cccs2)cc(C(F)(F)F)n1	.	-23%	28µM*
O=C(/C=C/c1ccc(O)c(O)c1)O[C@H]1[C@H](OC2CCCCC2O)O[C@H](CO)[C@@H](O)[C@@H]1O (stereo partly specified)	4.5µM*	0%[23.9 µM]	.
COc1ccc(S(=O)(=O)N2CC[C@H](n3c(=O)n(C)c4cccnc43)C2)cc1	?	-15%	10%
O=C(c1ccc(F)cc1)N1Cc2[nH]cnc2C[C@H]1c1nc(-c2ccc3c(c2)OCO3)no1	i	-10%[87.6 µM]	?
CN1CCN(c2ncc3nc(-c4cccs4)c(=O)n(Cc4cccs4)c3n2)CC1	.	?	13%
CC(=O)NC1(C)CCN(Cc2ccc(-c3ccc4c(ccn4C)c3)cc2)C1 (stereo unspecified)	i	-6%[87.6 µM]	?
O=C(Nc1ccccc1)c1nc2c(o1)CCN(Cc1ccc(O)cc1)CC2	1%[88.5 µM]	-2%[87.6 µM]	-22%[87.6 µM]
CC[C@@H]1C(=O)N(C)c2cnc(Nc3ccc(C(=O)NC4CCC(N5CCN(CC6CC6)CC5)CC4)cc3OC)nc2N1C(C)C (stereo partly specified)	0%	30µM*!	43%
CN(Cc1ccc(N2CCCCC2)cc1)C(=O)CCC[C@H]1NC[C@@H]2C[C@H]1CN(Cc1ccccc1)C2	i	22µM*	?
CCC(c1cccs1)N1C(=O)[C@H]2CN(S(=O)(=O)c3ccccc3)C[C@H]2C1=O (stereo partly specified)	i	4%	-19%
Cc1ccc(F)cc1-c1ccc(COc2ccc3c(cnn3CCC(=O)O)c2)cc1	-4%[88.5 µM]	2%[87.6 µM]	?
COc1ccc(CN2CCNc3cc(Nc4ccccc4)ncc3C2)cc1	2%[88.5 µM]	?	15%[87.6 µM]
CC(C)CNC(=O)c1cn2cc(-c3ccc(F)cc3)sc2n1	-34%[88.5 µM]	-1%[87.6 µM]	183%[87.6 µM]
CC(=O)NO	i	-16%[23.9 µM]	-26%[25.6 µM]
CSc1ccc(-c2cccc(C(=O)NCC(=O)NCc3ccc(C(F)(F)F)cc3)c2)cc1	i	-14%	4%
O=C(C1CCCN(Cc2cccc(-c3ccc(F)cc3F)c2)C1)N1CCN(c2ncccn2)CC1 (stereo unspecified)	i	-16%	-25%
CN(Cc1ccc(-c2ccccc2)cc1)Cc1ccccn1	i	5%[87.6 µM]	94%[87.6 µM]
CNC(=O)c1c(F)cccc1Nc1nc(Nc2cc3c(cc2OC)CCN3C(=O)CN(C)C)nc2[nH]ccc12	?	-17%	14µM*
COCCN1CCC2(C1)CN(C)c1ccc(C(=O)Nc3ccc(F)cc3)cc12 (stereo unspecified)	-28%[88.5 µM]	-7%[87.6 µM]	-2%[87.6 µM]
Cc1nn2c(c1-c1ccccc1Oc1ccccc1)N(Cc1ccccc1O)CCC2	-24%[88.5 µM]	?	2µM*
CNC(=O)CCn1ncc2cc(OCc3ccccc3-c3cc(F)ccc3C)ccc21	4%[88.5 µM]	-23%[87.6 µM]	?
Cc1nc(Nc2n[nH]c3c2CN(C(=O)N[C@H](CN(C)C)c2ccccc2)C3(C)C)c2sccc2n1	?	?	0.015µM*
COC(=O)[C@@H]1Cc2c([nH]c3ccccc23)[C@H]2C[C@@H](NCCO)C[C@@H](c3ccc(F)cc3)N21	-4%	-8%	-6%
SMILES	GPT2 inh	HEK293 viab	SNCA expr inh
COc1ccc(CNC(=O)c2cc(C3CC3)nc3c2c(C)nn3-c2cccc(Cl)c2C)cc1	.	5%	0%
Oc1ccc(-c2nc(-c3ccc(F)cc3)c(-c3ccncc3)[nH]2)cc1	?	?	1.4µM*!
CC(C)C(=O)NCC1CN(Cc2ccccc2)C(=O)c2c(ccnc2-c2ccc(OCC(=O)O)cc2)O1 (stereo unspecified)	-17%	?	2.8µM*
Cc1noc2c(-c3cccnc3NC3CCN(C)CC3)cc(-c3ccccc3)nc12	i	-18%[87.6 µM]	17%[87.6 µM]
COc1ccc(CN2CCOc3nc(-c4cc5ccccc5o4)ncc3C2=O)cc1	-1%[88.5 µM]	-9%[87.6 µM]	-1%[87.6 µM]
CN(C)c1ccc(-c2ccnc(N[C@H]3CO[C@H]4[C@@H]3OC[C@@H]4NC(=O)NCc3ccccc3)n2)cc1	2%	7%	9%
Cc1coc2c1C(=O)C(=O)c1c-2ccc2c(C)cccc12	2.2µM*!	?	15%
